Reference: article PMC4552634, “A New Set of Chemical Starting Points with Plasmodium falciparum Transmission-Blocking Potential for Antimalarial Drug Discovery” (PLoS ONE, 2015)
Like-named read-outs stand apart in the source and are kept apart here. In all, about 13,000 compounds went through this assay and about 3,200 (25%) showed an effect of 50% or more. Some of the results follow.

Test system: P. falciparum stage V gametocytes
Set-up: BacTiter-Glo ATP luminescence viability of purified stage V gametocytes in 384-well plates, per cent inhibition versus DMSO
Details: 48 h, 5 µM, inhibitor

| SMILES | % Inhibition | % Inhibition (% Inhibition) |
| --- | --- | --- |
| CC(Nc1cc(-c2ccccn2)nc(-c2ccccn2)n1)c1ccccc1 (centres unmarked) [TCMDC-125420] | 24.2% | – |
| COc1ccc(C=CC(=O)NC(=O)c2ccccc2OC(=O)c2ccccc2)cc1OC [TCMDC-125709] | 14.45% | – |
| O=C(c1cccc(-c2cccc(-c3nc4ccccc4[nH]3)c2)c1)N1CCCCC1CN1CCC(O)C1 (centres unmarked) [TCMDC-132311] | -3.438% | – |
| COc1ccc(Cn2c(Nc3cccc(C(F)(F)F)c3)nc3cc(C(=O)NC4CC4)cnc32)cc1Cl [TCMDC-138554] | -4.933% | – |
| N#Cc1ccccc1C(=O)N(Cc1cncn1Cc1cccc(F)c1)CC1CC1 [TCMDC-132459] | -1.299% | – |
| CC1CCC2(CC1)NC(N)=NC(=N)N2OCCCCCCCCO (centres unmarked) [TCMDC-131600] | 80.95% | – |
| CN(Cc1ccc(NC(=O)CCC2CCN(C(=O)/C=C/c3ccc(Cl)c(Cl)c3)CC2)cc1)C1CCOCC1 [TCMDC-140515] | 8.343% | – |
| CC12CN3CC(C)(CN(C1)C3c1cc(Br)ccc1O)C2O (stereo not drawn) [TCMDC-123838] | -31.33% | – |
| Cc1cccc2[nH]c(-c3cccc(-c4cccc(NC(=O)C(C)CN5CCN(C)CC5)c4)c3)nc12 (stereo not drawn) [TCMDC-137150] | 88.37% | – |
| COc1ccccc1-c1cccc(CNC2CCN(CC3Cn4c(=O)ccc5ccc(F)c3c54)CC2)c1 (stereo not drawn) [TCMDC-134411] | 15.92% | – |
| O=C1Nc2cccc3c2C1(CCCN1CCC(c2c[nH]c4cc(C(F)(F)F)ccc24)CC1)CCC3 (centres unmarked) [TCMDC-140464] | 106.4% | – |
| O=C(Cc1c[nH]cn1)Nc1cccc(-c2ccc(-c3nc4cc(C(F)(F)F)ccc4[nH]3)s2)c1 [TCMDC-136945] | 84.53% | – |
| CCN(CC)CCN(Cc1ccc(-c2ccc(C(F)(F)F)cc2)cc1)C(=O)Cn1c(CCc2cccc(F)c2F)nc(=O)c2cccnc21 [TCMDC-141013] | 97.72% | – |
| O=C(CCCCCNC(=O)c1ccc(O)c(-c2ccc(Cl)c(Cl)c2)c1)NC1CCCc2ccccc21 (centres unmarked) [TCMDC-140866] | 4.143% | – |
| CCn1ccc2c(N3CCCS3(=O)=O)cc(C(=O)N[C@@H](Cc3ccccc3)[C@H](O)CNC(C)(C)c3cccc(OC)c3)cc21 [TCMDC-134672] | 43.65% | – |
| O=C(NC1CCC(CN2CCC(c3c[nH]c4ccccc34)CC2)CC1)c1cc(-c2ccccc2Cl)n(-c2cccc(Cl)c2)n1 (stereo not drawn) [TCMDC-140354] | -13.83% | – |
| CC(C)(C)C(Cn1ccnc1)NCc1cn[nH]c1-c1ccc(-c2ccccc2)cc1 (stereo not drawn) [TCMDC-124639] | 18.54% | – |
| COc1cc2c(cc1OC)CN(CCc1ccc(NC(=O)c3cc4cc(Cl)ccc4[nH]3)cc1)CC2 [TCMDC-138249] | -9.297% | – |
| Cc1cccc2nc(-c3cccc(-c4cccc(CNCCc5cccn5C)c4)c3)[nH]c12.O=C(O)C(F)(F)F [TCMDC-132685] | -19.68% | – |
| c1cc(CNC2CCCC2)cc(-c2ccc(CNc3ccc4ncccc4c3)cc2)c1 [TCMDC-140726] | 91.8% | – |
| CC(C)C[C@H](NC(=O)[C@H](Cc1ccccc1)N(C[C@H](Cc1ccccc1)NC(=O)OC(C)(C)C)C(=O)C(F)(F)F)C(=O)NC1CCN(Cc2ccccc2)CC1 [TCMDC-132059] | -19.61% | – |
| COc1ccc(Nc2nccc(-c3ccc4c(-c5ccsc5)cnc(N)c4c3)n2)cc1 [TCMDC-135552] | 9.815% | – |
| CC(C)NCc1ccc(-c2cccc(NC(=O)c3cccc(C#N)c3)c2)cc1 [TCMDC-132649] | 48.87% | – |
| Cc1ccc(O)cc1Nc1ccnc2cc(-c3csc(CN(C)CCN(C)C)n3)ccc12 [TCMDC-138458] | 49.52% | – |
| O=S(=O)(Nc1ccc2nccc(N3CCNCC3)c2c1)c1ccc(-c2ccccc2)cc1 [TCMDC-139546] | 12.57% | – |

| SMILES | % Inhibition | % Inhibition (% Inhibition) |
| --- | --- | --- |
| CCC1N=C(N)N=C(N)N1OCc1cccc2ccccc12 (stereo not drawn) [TCMDC-131592] | 22.21% | – |
| O=C(NCc1cccc(F)c1)Nc1cccc(-c2cccc(-c3nc4ccc(C(F)(F)F)cc4[nH]3)c2)c1 [TCMDC-133292] | -20.5% | – |
| O=C(NCCCCN1CCC(c2ccc(Br)cc2)CC1)c1ccc(NC(=O)c2ccc(Cl)cc2)cc1 [TCMDC-138347] | 1.75% | – |
| CNC(=O)C1Cc2c([nH]c3cc(Br)ccc23)C2(CCN(CCc3ccccc3)CC2)N1 (centres unmarked) [TCMDC-141261] | 85.59% | – |
| Cc1[nH]c(C)c(-c2ccc(OCc3ccc(OC(F)(F)F)cc3)nc2)c(=O)c1Cl [TCMDC-135271] | 11.85% | – |
| CCOC(=O)N1CCN(CCCNc2c3ccc(Cl)cc3nc3ccc(OC)cc23)CC1 [TCMDC-137480] | 40.55% | – |
| O=C(Nc1cc(Oc2ccc(O)cc2)cc([N+](=O)[O-])c1)c1cc(-c2ccc(F)cc2)no1 [TCMDC-125444] | -44.25% | – |
| Cc1cccc(Nc2nc(NCCCCN)nc3cc[nH]c(=O)c23)c1 [TCMDC-134946] | 47.91% | – |
| C=C[C@H]1CN2CC[C@H]1C[C@H]2[C@H](O)c1ccnc2ccc(OC)cc12 [TCMDC-123939] | – | 23.69% |
| CC1CCN(CC[C@H]2CCCN2S(=O)(=O)c2cccc(NC(=O)Nc3ccc(C(F)(F)F)cc3)c2)CC1 [TCMDC-141021] | -52.23% | – |
| O=C(Nc1ccc(OC2CCN(Cc3ccsc3)CC2)c(Cl)c1)c1ccc(F)cc1 [TCMDC-134272] | -4.957% | – |
| COc1cc2c(OC)cccc2cc1CNCCCCCCNCc1cc2cccc(OC)c2cc1OC [TCMDC-137945] | 1.634% | – |
| CC[C@H](C)CNC(=O)c1cccc(-c2cccc(CNCC3CNCCCO3)c2)n1 (some centres unmarked) [TCMDC-134217] | 48.98% | – |
| N#Cc1cncc(-c2nc3c(N4CCC(Cc5ccccc5)CC4)cccc3n2CCNCc2ccccc2)c1 [TCMDC-133546] | 51.69% | – |
| O=S(=O)(NCCN1CCCC1)c1cccc(-c2cccc(CNCc3ccsc3)c2)c1 [TCMDC-132277] | 89.41% | – |
| CN(CCO)Cc1cccc(-c2ccc(NC(=O)c3cccc(C#N)c3)cc2)c1 [TCMDC-132671] | -45.65% | – |
| O=C(CCCCCNC(=O)c1ccc(O)c(-c2ccc(Cl)c(Cl)c2)c1)NCCN1CCCCC1 [TCMDC-140856] | 8.201% | – |
| COc1ccc(C2C(C(=O)Nc3ccc(C)c(F)c3)c3cc(OC)c(OC)cc3C(=O)N2C)cc1 (centres unmarked) [TCMDC-123594] | -36.5% | – |
| CN(C)CCN(C)Cc1ccc(-c2ccc3c(Nc4ccc(Oc5ccccc5)cc4)ccnc3c2)o1 [TCMDC-138400] | 100.2% | – |
| COc1ccc(NC(=O)c2ccc3cc4ccccc4cc3c2)cc1N1CCN(C)CC1 [TCMDC-138983] | 82.38% | – |
| O=C(C=Cc1cccc(F)c1)NC1CCC(CCN2CCc3ccc(-c4cnccn4)cc3CC2)CC1 (centres unmarked) [TCMDC-140326] | -57.13% | – |
| Cc1cc2nc(-c3ccc(OCC(=O)NCc4cccc(C(F)(F)F)c4)cc3)[nH]c2cc1C [TCMDC-140439] | -1.946% | – |
| Cc1nnc2c(NC(=O)NC3CCCC3)cc3ccc(-c4cccc(CN5CCN(C)CC5)c4)cc3n12 [TCMDC-136730] | 98.59% | – |
| O=C(NCCN1CCCC1)c1ccc(-c2ccc(-c3nc4ccccc4[nH]3)s2)cc1 [TCMDC-132314] | 24.13% | – |
| COc1ccc(CNc2ccnc3cc(OC)ccc23)cc1 [TCMDC-139267] | 1.914% | – |

| SMILES | % Inhibition | % Inhibition (% Inhibition) |
| --- | --- | --- |
| COc1ccc2nccc([C@@H](O)CN3CCC(NCc4ccc5c(c4)oc(=S)n5C)CC3)c2c1 [TCMDC-141186] | 1.23% | – |
| Cc1nc2nc(N)nc(N)c2c(C)c1Cc1ccccc1 [TCMDC-137670] | -13.55% | – |
| CCc1cc2c(cc1OCCN(C)C)N(C(=O)Nc1ccc(-c3ccncc3)c(Cl)c1)CC2 [TCMDC-139214] | 8.963% | – |
| CC(=O)Nc1ncc(C(=O)Nc2cccc(-c3cccc(-c4nc5ccc(C(F)(F)F)cc5[nH]4)c3)c2)s1 [TCMDC-136918] | 17.49% | – |
| COCCN1CCN(Cc2cccc(-c3ccc(-c4nc5ccccc5[nH]4)cc3)c2)CC1 [TCMDC-133023] | -14.55% | – |
| O=C(/C=C/c1ccc(Cl)c(Cl)c1)N1CCC(CN2CCC(c3c[nH]c4cc(C(F)(F)F)ccc34)CC2)CC1 [TCMDC-139860] | 22.64% | – |
| NC1=NC(c2ccccc2)(c2cccc(O)c2)C(=O)N1CCCc1ccccc1 (centres unmarked) [TCMDC-132352] | – | -21.91% |
| CCN1CCN(C(=O)NC(C(=O)N(C)Cc2ccc(-c3ccc(C(F)(F)F)cc3)cc2)c2cccs2)C(=O)C1=O (stereo not drawn) [TCMDC-141576] | 23.66% | – |
| COc1ccc(Nc2nccc(N3CCC(NS(=O)(=O)c4ccc(NC(C)=O)cc4)C3)n2)cc1 (centres unmarked) [TCMDC-133608] | -25.9% | – |
| NS(=O)(=O)NCCCN1CCN(c2ccccc2)CC1 [TCMDC-141997] | 27.05% | – |
| COc1ccc(-c2ccc(NC(=O)c3cccc(C#N)c3)cc2)cc1CN(C)C [TCMDC-133333] | 10.09% | – |
| CCOc1ccc(CN(CCc2ccc3c(c2)OCO3)Cc2cc(OC)ccc2O)cc1 [TCMDC-125607] | 58.7% | – |
| COc1ccc2nc3cc(Cl)ccc3c(NCCCN3CCNCC3)c2c1 [TCMDC-137580] | 104.3% | – |
| NC(=O)c1cccc(CN2Cc3ccccc3OC3(CCN(Cc4c[nH]c5cnccc45)CC3)C2)c1 [TCMDC-133382] | -16.29% | – |
| NC1=NC(Cc2ccccc2)(c2ccncc2)C(=O)N1CCCc1ccccc1 (centres unmarked) [TCMDC-136557] | 2.084% | – |
| Clc1ccc(CNc2nc(NCCc3cnc[nH]3)nc(NC3CCCCC3)n2)cc1 [TCMDC-139734] | -12.92% | – |
| COc1c(C2=CCN(CCCCNC(=O)c3ccc(-c4ccc(C#N)cc4)cc3)CC2)c(C)cc2c1C(C)(C)CCC2(C)C [TCMDC-135480] | 3.716% | – |
| CC1CN(c2cnn(C/C=C/c3ccc(NC(=O)c4ccc5nonc5c4)cc3)c(=O)c2Cl)CC(C)N1 (centres unmarked) [TCMDC-132468] | 104.2% | – |
| CC(C)C1c2ccc(O)cc2CC2C(=O)N(C3CCCCC3)C(=O)N21 (centres unmarked) [TCMDC-138120] | 28.46% | – |
| COc1ccc(CNCc2ccccc2)cc1-c1ccc(S(=O)(=O)NCCN2CCCC2)c(C)c1 [TCMDC-132272] | 107.1% | – |
| CC(=O)c1ccc(NC(=O)Nc2ccc3nccc(N4CCN(C)CC4)c3c2)cc1 [TCMDC-139331] | -18.7% | – |
| O=C(NC1CCN(CC2(c3ccc(Cl)cc3)CCC2)CC1)c1ccn[nH]1 [TCMDC-124830] | 58.08% | – |
| CCNc1cc(C(=O)N[C@@H](Cc2ccccc2)[C@H](O)CNC2(CC(C)C)CC2)cc(N2CCCCS2(=O)=O)c1 [TCMDC-135258] | -2.163% | – |
| COc1ccc(-c2ccccc2OCCCNc2nc(NCCc3ccc(O)cc3)nc(N3CCNCC3)n2)cc1 [TCMDC-134136] | 51.13% | – |
